Compound activity deposited in PubChem by National Center for Advancing Translational Sciences (NCATS).
An excerpt weighted towards active compounds, which were near 11% of everything screened.
Pf growth 48h = P. falciparum growth inhibition at 48 hours (one generation) | Potency, µM (series often up to 28.7 µM), for the others: top-dose activity change, negative = inhibition, usual class: inhibitors | P. falciparum luciferase growth in erythrocytes, 48 h | hit rate 5.9% among 310,000; note: % is set by controls: 0 for no effect and ±100 for the full control effect
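Read-out is firefly luciferase luminescence from an integrated reporter in P. falciparum, so falling signal marks reduced parasite growth. Infected erythrocytes were at 2% hematocrit and 0.1% parasitemia (final) in Albumax-supplemented RPMI 1640.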
AMA1 RON2 block = AMA1-RON2 (P. falciparum) interaction inhibition; AlphaScreen AMA1-biotinylated RON2 peptide binding; hit rate 0.2% among 360,000; AID 720542; Potency, µM (doses to about 58.2 µM), for inactives: at the top dose activity change, negative = inhibition, hits mostly inhibitors;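 note: 0% = vehicle wells and -100% = peptide control; nearly all actives have a fitted effect of over 45% in size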
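AMA1 (3D7) with his tag at 25 nM final met compounds first, then biotinylated RON2 peptide at 25 nM; detection used donor plus acceptor beads, 10 µg/mL apiece, read by AlphaScreen after 30 min at room temperature.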
NS1 inh = influenza NS1 inhibition; Potency, µM (series often up to 46.1 µM), for inactives: at the top dose activity, positive = more growth; hit rate 0.4% among 270,000; AID 2326; calls by dose curve; note: actives are rising curves; nearly all actives have a fitted effect of over 50% in size
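A cell-based growth assay was used: compounds that relieve NS1-induced slow growth of budding yeast raise OD600. Assay medium was yeast nitrogen base with ammonium sulphate and -URA supplement, pH 6.0, with 2% galactose.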
Pf growth 96h = inhibits malaria parasite growth, 96 h; P. falciparum luciferase reporter growth, 96 h; Potency, µM (series often up to 28.7 µM), inactives show at the highest dose activity change, negative = inhibition, actives largely listed as inhibitors; hit rate 6.9% among 320,000; note: % is set by controls: 0 for no effect and ±100 for the full control effect
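Erythrocytes infected with luciferase-expressing P. falciparum were dispensed at 2% hematocrit and 0.05% parasitemia (final), then incubated with compounds 96 hours at 37 C in 5% CO2. Luminescence after detection reagent addition reported growth.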
Sm TGR inh = inhibitors of Schistosoma mansoni thioredoxin glutathione reductase; Potency, µM (series often up to 114 µM), without a hit: top-dose activity change, negative = inhibition, most hits filed as inhibitors; hit rate 3% among 360,000; purified TGR, DTNB reduction, TNB absorbance 405 nm; AID 485364; note: % is set by controls: 0 for no effect and ±100 for the full control effect; nearly all actives have a fitted effect of over 60% in size
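Kinetic colorimetric format: TGR-catalysed, NADPH-driven DTNB reduction monitored via TNB absorbance. Enzyme dispensed at 20 nM; compound exposure 15 min at room temperature before reaction start.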
The depositor's hits bear a star; ? = inconclusive; . = no result given; [ ] = remark or other dose. Unless noted, calls come from the whole dose curve; as a rule, active = well fitted curve in the direction sought with a large enough effect; inconclusive = small, poorly fitted or top-dose-only effect, or another doubt; inactive = no such curve, though single readings can be large; an effect the other way counts as inactive or inconclusive. Potency is the fitted concentration of half-maximal effect.

SMILES | Pf growth 48h | AMA1 RON2 block | NS1 inh | Pf growth 96h | Sm TGR inh
O=C(Oc1cc(=O)oc2c1c(=O)n1c3c(cccc23)CC1)c1ccccc1 | 2% | -9% | -28% | ? | 10µM*
O=C(CCCCl)Nc1nc(-c2ccc3c(c2)OCCO3)cs1 | 138% | -4% | -9% | 123% | 4%
Cc1occc1C(=O)N/N=C/C(Br)=C\c1ccccc1 | 204% | 2% | -46% | 1.3µM* | -21%
CCC(=O)c1ccc(OCC(=O)Nc2cc(S(=O)(=O)N3CCCCC3)ccc2N2CCN(CC)CC2)cc1 | ? | -13% | . | 9.3µM* | -12%
COc1cc([N+](=O)[O-])cc(/C=C2/SC(=S)N(Cc3ccccc3)C2=O)c1O | 10µM* | -17% | -4% | 9% | -33%
C/C(CS(=O)(=O)c1ccccc1)=N\O | -3% | 7% | 6% | 15% | .
CC(=O)OC[C@]12CCC(C)=C[C@H]1O[C@@H]1[C@H](O)[C@@H](OC(C)=O)[C@@]2(C)[C@]12CO2 | 0.0033µM* | 37% | -103% | ? | 5%
Cc1nn(-c2ccccc2)c2c1N(CC(=O)N1CCN(c3ccc(Cl)cc3)CC1)C(=O)CS2 | . | . | . | . | -3%
COc1ccc(Cn2ccc3nc(C)c(C(=O)Nc4ccc(OC)cc4)cc3c2=O)cc1 | . | . | . | . | 1%
CCOC(=O)c1cc(NC(=O)c2cccs2)ccc1N1CCOCC1 | -19% | -10% | -1% | 21% | 1%
O=C(Nc1ccccn1)C1COc2ccccc2O1 (centres undefined) | 51% | 12% | 4% | 5.9µM* | 2%
Cc1ccc(NCc2cc3cc4c(cc3n(CC(=O)Nc3ccc(C)cc3)c2=O)OCCO4)cc1 | . | . | . | . | 45µM*
CCC(=O)Nc1ccc(NC(=S)NC(=O)c2cc3ccccc3o2)cc1 | -24% | 23% | 5% | ? | 3%
CC(C(=O)N1CCOCC1)(c1ccccc1)c1ccccc1 | ? | -3% | 13% | -9% | 0%
O=c1c(C=NCCCn2ccnc2)c(-c2ccccc2)[nH]n1-c1nc2ccccc2s1 | 10µM* | 4% | 12% | . | -7%
COc1ccc(NC(=O)C2CCC(C(C)(C)C)CC2)cc1S(=O)(=O)N1CCOCC1 (centres undefined) | ? | 0% | . | 13µM* | 40µM*
O=c1cc(CF)[nH]c(=S)[nH]1 | . | . | 6% | . | .
O=C(c1ccc([N+](=O)[O-])o1)N1CCc2ccccc21 | ? | -14% | -68% | ? | -7%
COC(=O)[C@H]1C[C@@H](c2ccccc2)[C@H](C)C1(C)C | ? | 2% | . | 18% | -1%
Cc1cc(Cl)ccc1Nc1ncnc2onc(C)c12 | . | . | . | . | 2%
CCOC(=O)C1(Cc2cccc(OC)c2)CCN(Cc2cccc(OC)c2OC)CC1 | ? | -19% | -4% | ? | 14%
CC(=O)Oc1ccc(-c2csnn2)cc1 | 6% | 2% | 4% | 16% | 8%
CCN1C(C(=O)c2ccccc2)=C(OC(=O)C(C)C)c2ccccc2S1(=O)=O | . | . | . | . | -29%
N#CCC(CNc1ncc(C(F)(F)F)cc1Cl)OC(=O)c1cccc([N+](=O)[O-])c1 (centres undefined) | 13µM* | 13% | -3% | 4.7µM* | 9%
OCCN1CCN(c2ncnc3scc(-c4ccc(F)cc4)c23)CC1 | -10% | 0% | 10% | -28% | -25%
SMILES | Pf growth 48h | AMA1 RON2 block | NS1 inh | Pf growth 96h | Sm TGR inh
CN(C)C(=O)COc1ccc(S(=O)(=O)c2ccc(OCC(=O)N(C)C)cc2)cc1 | ? | 5% | 2% | 27% | 79µM*
C=CCOC(=O)C1=C(C)NC(SCC(=O)Nc2ccccc2)=C(C#N)C1c1ccco1 (centres undefined) | 9.3µM* | -5% | ? | ? | -13%
CCc1ccc(/C=C2\SC(=S)N(CCCC(=O)Nc3ccccc3C(=O)O)C2=O)cc1 | -3% | 0% | 4% | 17µM* | 7%
O=C1c2ccccc2C(=O)N1Cc1nc2ccccc2c(=O)n1CCCN1CCOCC1 | 4% | -2% | 5% | 18% | 35µM*
CC(c1nnc(SCC(=O)N(C)C2CCS(=O)(=O)C2)n1-c1ccccc1)N(C)C (centres undefined) | -11% | -8% | . | 33% | -11%
COc1cc2c(cc1N/C=C(\C#N)c1nc(-c3ccc(F)cc3)cs1)oc1ccccc12 | 9.3µM* | -2% | 0% | ? | -9%
O=C(CNc1n[nH]c(=O)[nH]c1=O)N/N=C/C1CC=CCC1 (centres undefined) | 21% | -3% | 2% | -3% | 5%
CCOC(=O)c1c(-c2ccc(F)cc2)csc1NC(=O)C1CCCO1 (centres undefined) | -7% | -2% | -2% | -3% | -26%
Cc1c(Cl)cccc1N(CC(=O)NC(C)c1ccccc1)S(C)(=O)=O (centres undefined) | 6% | 6% | 23% | ? | ?
Cc1ccc(C)c(OCCCCCn2ccnc2)c1 | 15µM* | -6% | 1% | 12µM* | -26%
CC(C)Nc1nc(Cl)nc(N(C#N)CN2C(=O)c3ccccc3S2(=O)=O)n1 | 12% | 1% | 0% | 17% | 20µM*
CCOc1ccc(N2C(=O)CC(NCC#N)C2=O)cc1 (centres undefined) | ? | 0% | -66% | -18% | 2.8µM*
CC(=C1C(=O)c2ccccc2C1=O)N1CCN(Cc2ccccc2)CC1 | 2% | 15% | -4% | ? | 40µM*
CC(C)C(=O)N1CCN(c2nc(-c3ccccc3)c3c(c2C#N)CCCC3)CC1 | . | 5% | 7% | 8.3µM* | 0%
CC1CC(C)CN(CCCNC(=O)c2cc3c(s2)-c2ccccc2OC3)C1 (centres undefined) | 2.9µM* | 6% | -8% | 20% | 14%
C[C@@H]1CN([C@@H](C)CO)C(=O)c2cc(NC(=O)Nc3ccccc3)ccc2O[C@@H](C)CCCCO[C@H]1CN(C)C(=O)Nc1ccc(C(F)(F)F)cc1 | . | -6% | . | . | .
CC1(c2nc3ccccc3[nH]2)CCCC2=Nc3ccccc3CN21 (centres undefined) | . | 2% | . | . | .
Cc1ccc(NC(=O)C(=O)c2c(-c3ccccc3)cc3ccccn23)cc1S(=O)(=O)N1CCOCC1 | 9.3µM* | -12% | ? | . | 7%
O=C(NC1CCCC(C(F)(F)F)C1)c1ccc([N+](=O)[O-])o1 (centres undefined) | . | 0% | . | . | .
Cc1ccc(F)c(C(=O)N2CCCC(C)(C(=O)NS(=O)(=O)C3CC3)C2)c1F (centres undefined) | . | 1% | . | . | .
COc1cc(CN2CC(=O)N(c3ccc(C)cc3)C2=S)cc(OC)c1OC | 0.83µM* | 1% | 8% | -14% | -7%
COc1cc(CN2CCC(Cc3ccccc3)CC2)cc(OC)c1OC | ? | -23% | 3% | 9.3µM* | -14%
CCOC(=O)c1[nH]c2c(c1C)C(=O)CC(c1ccco1)C2 (centres undefined) | 13µM* | 0% | -15% | 14% | 40µM*
O=C(CCCCCn1c(=S)[nH]c2ccc(N3CCOCC3)cc2c1=O)NCc1ccc(Cl)cc1 | 8.3µM* | 49% | . | 67% | -12%
COc1ccccc1N1CCN(/N=C/c2ccc(OC)c(OC)c2OC)CC1 | 9% | -10% | 3% | 29% | -5%
O=C(Nc1cccc(Cl)c1)Nc1nnc(-c2ccncc2)s1 | 12µM* | 21% | -24% | 5.2µM* | 0%
O=C(N/N=C/c1ccc([N+](=O)[O-])s1)c1cccc(Br)c1 | 4.1µM* | 37% | 2% | 4.1µM* | -19%
